High-throughput results (PubChem BioAssay)
NCOA2 inhibitor: human SRC2 (NCOA2) inhibition | HEK293 GAL4-SRC2 luciferase reporter, luminescence | hit rate 0.17% among 370,000 | inhibition, % at 9 µM;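 active = inhibition above the mean inhibition of all tested compounds plus 3 SD, set per campaign, cut at about 52% in these data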;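 note: 0% = DMSO treated cells and 100% = cells given Gossypol at 36 µM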
COUP-TFII inh: blocks human COUP-TFII nuclear receptor. P24468. HEK293T NGFI-A luciferase reporter, luminescence. inhibition, % at 8.6 µM. hit rate 0.7% among 370,000. AID 686940;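 active = inhibition above a per-plate cutoff, mean inhibition of test wells between control levels plus 3 SD, cut at about 38% in these data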;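 note: cells cotransfected with COUP-TFII expression vector driving the NGFI-A reporter; 0% = median of COUP-TF2 test wells and 100% = reporter-only cells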
SRC3 inh: inhibits human SRC3 coactivator. hit rate 0.17% among 360,000. HEK293 GAL4-SRC3 luciferase reporter, luminescence. inhibition, % at 3.6 µM. Q9Y6Q9;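 active = inhibition above a per-campaign cutoff, the mean of all compounds plus 3 SD, cut at about 60% in these data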;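 note: 0% = DMSO-treated cells and 100% = gossypol-treated cells at 36 µM; higher means less SRC3-driven luciferase light from the GAL4 reporter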
SRC1 inh: inhibits human SRC1 coactivator | HEK293 GAL4-SRC1 luciferase reporter, luminescence | hit rate 0.12% among 360,000 | Q15788 | AID 588354 | inhibition, % at 3.6 µM;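 active = inhibition above the campaign mean plus 3 SD, with each screening campaign given its own cutoff, cut at about 60% in these data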;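 note: 0% = DMSO treated cells and 100% = gossypol at 36 µM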
Target sequence (Q15788 whole entry, looked up, the tested form may be a part): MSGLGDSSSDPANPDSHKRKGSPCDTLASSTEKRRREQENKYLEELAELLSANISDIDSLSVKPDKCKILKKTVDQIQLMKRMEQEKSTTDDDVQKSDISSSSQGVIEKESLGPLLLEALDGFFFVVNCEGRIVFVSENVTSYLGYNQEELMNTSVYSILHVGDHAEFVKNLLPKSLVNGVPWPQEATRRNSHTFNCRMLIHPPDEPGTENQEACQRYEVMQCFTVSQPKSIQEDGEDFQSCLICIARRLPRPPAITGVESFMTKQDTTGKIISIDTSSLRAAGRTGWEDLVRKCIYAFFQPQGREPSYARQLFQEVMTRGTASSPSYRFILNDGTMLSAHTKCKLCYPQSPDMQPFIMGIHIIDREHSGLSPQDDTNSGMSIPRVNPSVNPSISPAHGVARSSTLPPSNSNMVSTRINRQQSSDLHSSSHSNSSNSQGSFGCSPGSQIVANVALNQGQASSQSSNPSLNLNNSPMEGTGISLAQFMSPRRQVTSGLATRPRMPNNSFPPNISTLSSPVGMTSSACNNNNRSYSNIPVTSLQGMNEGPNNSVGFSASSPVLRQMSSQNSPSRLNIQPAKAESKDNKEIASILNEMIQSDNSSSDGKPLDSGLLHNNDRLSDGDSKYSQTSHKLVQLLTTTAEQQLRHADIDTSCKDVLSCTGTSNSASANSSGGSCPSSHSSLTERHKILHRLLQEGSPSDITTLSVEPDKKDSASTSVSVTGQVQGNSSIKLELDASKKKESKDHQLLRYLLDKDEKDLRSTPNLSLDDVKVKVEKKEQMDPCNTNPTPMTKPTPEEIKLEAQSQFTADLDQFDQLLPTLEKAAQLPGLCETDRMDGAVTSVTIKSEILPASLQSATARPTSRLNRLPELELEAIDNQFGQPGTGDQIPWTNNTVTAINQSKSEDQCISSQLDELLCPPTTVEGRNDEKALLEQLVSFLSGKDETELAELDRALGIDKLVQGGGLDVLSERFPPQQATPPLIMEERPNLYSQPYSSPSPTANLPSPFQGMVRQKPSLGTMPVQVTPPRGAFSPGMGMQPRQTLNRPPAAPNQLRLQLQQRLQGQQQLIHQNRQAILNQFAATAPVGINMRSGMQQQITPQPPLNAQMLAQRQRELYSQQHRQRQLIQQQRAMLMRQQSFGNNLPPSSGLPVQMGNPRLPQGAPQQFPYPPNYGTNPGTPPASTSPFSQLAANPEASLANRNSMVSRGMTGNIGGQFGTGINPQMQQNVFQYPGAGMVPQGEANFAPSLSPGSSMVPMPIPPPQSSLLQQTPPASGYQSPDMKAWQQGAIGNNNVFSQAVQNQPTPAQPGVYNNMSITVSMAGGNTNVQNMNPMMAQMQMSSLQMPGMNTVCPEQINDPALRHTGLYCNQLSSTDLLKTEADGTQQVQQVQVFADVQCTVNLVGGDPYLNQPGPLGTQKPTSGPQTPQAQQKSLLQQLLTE
Gli-Sufu block: blocks Gli-Sufu signaling in a luciferase reporter; Sufu-KO-LIGHT fibroblasts, Gli luciferase reporter luminescence; inhibition, % at 5 µM; hit rate 0.74% among 340,000; AID 588413;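 active = inhibition above about 55%, limit read from the data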;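 note: 0% = DMSO-treated cells and 100% = wells with medium but no cells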
LRH-1 inv ag: suppresses constitutive activity of human LRH-1. hit rate 0.13% among 360,000. inhibition, % at 3.6 µM. O00482. HEK293T StAR-luciferase reporter, LRH-1 transfected, 24 h. AID 602396;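 active = inhibition above the mean inhibition of all tested compounds plus 3 SD, cut at about 73% in these data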;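 note: 0% = DMSO wells and 100% = reporter-only cells lacking LRH-1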
Gli antag conf: Gli-SUFU antagonism confirmation, single concentration; shares compounds with Gli-Sufu block; Sufu-KO-LIGHT cells, Gli luciferase reporter, luminescence; inhibition, % at 5 µM; hit rate 40% among 2,500; AID 602428;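 active = mean inhibition at 5 µM reaching about 45%, limit read from the data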;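 note: plate controls were DMSO-treated cells for no effect and wells lacking cells for full effect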
Gli cytotox: counter-screen for Gli-SUFU antagonists: cytotoxicity | cytotoxicity, % at 5 µM | AID 651994 | shares compounds with Gli-Sufu block | Sufu-KO-LIGHT cells cytotoxicity, ATP luminescence | hit rate 32% among 2,500;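 active = mean cytotoxicity at 5 µM above about 25%, limit read from the data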;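 note: cells exposed to compound overnight for roughly 16 to 18 hours; plate controls were DMSO wells with cells for no effect and medium without cells for full effect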
Wnt3a counter: counter-screen for Gli-SUFU antagonists: Wnt3a reporter inhibition; shares compounds with Gli-Sufu block; inhibition, % at 6.25 µM; AID 651995; hit rate 20% among 2,500; Wnt-LIGHT cells, Wnt3a-driven luciferase reporter, luminescence;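 active = mean inhibition above about 25%, limit read from the data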
The depositor's hits bear a star; nt = no result shown. Only some compounds are listed: those with a hit (about 1.3% of all), similar ones and a draw of the others.

SMILES | NCOA2 inhibitor | COUP-TFII inh | SRC3 inh | SRC1 inh | Gli-Sufu block | LRH-1 inv ag | Gli antag conf | Gli cytotox | Wnt3a counter
O=C(c1cc(C2CC2)on1)N(C1CCCCC1)C1CCCCC1 | 8.1 | 0.9 | nt | nt | nt | nt | nt | nt | nt
O=C(NCCOC(=O)c1ccc(C(=O)OCCNC(=O)c2ccccc2)o1)c1ccccc1 | -9.0 | -3.7 | 8.5 | -7.7 | 54.1 | 9.7 | 13.2 | 4.9 | 4.2
CC1(C(=O)N2CCC(Oc3cccnc3)CC2)CC1 | -5.1 | 18.1 | nt | nt | nt | nt | nt | nt | nt
CCOC(=O)c1sc(NC(=O)c2cc(-c3ccccc3)nc3ccccc23)c(C#N)c1C | -8.4 | -5.5 | -5.0 | -14.7 | 53.0 | -4.8 | 73.8* | 11.4 | 65.3*
CN[C@H]1C[C@H]2c3[nH]c4cccc(-c5ccc6c(c5)OCO6)c4c3CCN2C[C@H]1[C@H](C)O | -22.1 | -9.4 | nt | nt | nt | nt | nt | nt | nt
O=C(NC1CCCC1)c1cc(COc2ccc3ncccc3c2)on1 | nt | nt | 37.2 | 23.6 | 53.9 | 35.7 | 63.2* | 24.1 | 21.2
Cc1cc(C)c2nc(N(CCCN(C)C)C(=O)c3ccc4c(c3)OCCO4)sc2c1 | 13.0 | -13.7 | -2.8 | -4.8 | 70.8* | -0.6 | 12.8 | 19.7 | -60.7
C#CCNc1cccc2c1S(=O)(=O)N[C@H](C)CO2 | -10.4 | -11.2 | nt | nt | nt | nt | nt | nt | nt
Cc1cc(-c2n[nH]c(=S)n2N=Cc2ccc(OCc3ccccc3)cc2)n[nH]1 | -19.9 | -43.3 | nt | nt | nt | nt | nt | nt | nt
CCOC(=O)CN(C(=O)CSc1nnc(-c2cccc(OC)c2)o1)c1ccc(F)cc1 | 4.0 | 22.3 | 6.5 | 3.4 | 98.5* | -7.0 | 11.4 | 10.7 | -35.8
Cc1sc2nc(COC(=O)CNC(=O)c3ccc(F)cc3Cl)[nH]c(=O)c2c1C | -27.0 | 7.7 | nt | nt | nt | nt | nt | nt | nt
C=CC[C@@]1(c2ccccc2)Oc2ccccc2-c2nc3ccccc3nc21 | -17.2 | 3.2 | nt | nt | nt | nt | nt | nt | nt
O=C(Nc1ccc(F)cc1)OCc1cn(Cc2cc(F)cc(F)c2)nn1 | 12.3 | -1.9 | nt | nt | nt | nt | nt | nt | nt
O=C(N/N=C\c1cc(Br)ccc1O)c1ccc(S(=O)(=O)N2CCCCC2)cc1 | -10.7 | -5.0 | 36.2 | 10.9 | 77.4* | -1.5 | 75.6* | 29.9* | 73.5*
c1ccc(C[C@H]2CN=C(Nc3ccccc3)N2CCC2CCCC2)cc1 | -11.9 | -0.5 | 12.1 | 0.1 | 23.6 | 14.8 | nt | nt | nt
COC(=O)C1CN(C2CCCC2)CCS(=O)(=O)N1Cc1ccc(OC)cc1 (stereo not drawn) | 20.4 | 7.6 | nt | nt | nt | nt | nt | nt | nt
OC1(c2cccs2)CN(c2ccc(Cl)cc2)C2=[N+]1CCCC2 (stereo not drawn) | 10.7 | 2.4 | 4.8 | 10.3 | 12.4 | -7.1 | nt | nt | nt
O=C(NCCCN1CCOCC1)c1ccc(S(=O)(=O)Nc2ccccc2F)cc1 | 8.9 | -0.3 | 5.7 | 7.7 | 89.6* | 2.4 | 13.5 | 1.9 | -19.9
COc1ccccc1CC(=O)NC1CCCCCC1 | 28.1 | -2.4 | -14.6 | -3.3 | 52.7 | 10.4 | 19.9 | 23.6 | -2.7
COc1ccc(-n2c(SCC(=O)Nc3ccc4cn[nH]c4c3)nnc2-c2ccccc2)cc1 | 9.1 | 0.3 | nt | nt | nt | nt | nt | nt | nt
CCOC(=O)C1=CN(Cc2ccco2)S(=O)(=O)N(C)C1c1cccc(OC)c1 (stereo not drawn) | 8.3 | 9.9 | 8.3 | -2.1 | 2.6 | -1.4 | nt | nt | nt
Cc1ccc(-n2c(-c3ccccc3)c[n+]3c2CCC3)cc1 | 15.6 | 32.6 | 33.1 | -43.6 | 81.8* | 20.7 | 84.3* | 23.8 | 40.1*
NC(=O)CC(NC(=O)c1ccc(Br)cc1)c1ccc(N2CCCCCC2)c([N+](=O)[O-])c1 (stereo not drawn) | 37.8 | 14.7 | 19.6 | -0.7 | 60.9* | 21.8 | 32.1 | 22.6 | -109.0
CCn1c(=NC(=O)CCS(=O)(=O)c2ccccc2)sc2cccc(OC)c21 | 9.2 | 14.3 | 16.4 | 10.8 | 70.3* | 44.6 | 71.3* | 27.9* | 17.3
CN(C)S(=O)(=O)c1cccc(C(=O)N/N=C\c2ccccc2[N+](=O)[O-])c1 | -79.6 | -44.7 | nt | nt | nt | nt | nt | nt | nt
